In the first test the target is Death-associated protein kinase 3 (Homo sapiens) (UniProt O43293). Particulars: at 10 µM.
Death-associated protein kinase 3 (Homo sapiens), sequence (O43293 whole entry, looked up): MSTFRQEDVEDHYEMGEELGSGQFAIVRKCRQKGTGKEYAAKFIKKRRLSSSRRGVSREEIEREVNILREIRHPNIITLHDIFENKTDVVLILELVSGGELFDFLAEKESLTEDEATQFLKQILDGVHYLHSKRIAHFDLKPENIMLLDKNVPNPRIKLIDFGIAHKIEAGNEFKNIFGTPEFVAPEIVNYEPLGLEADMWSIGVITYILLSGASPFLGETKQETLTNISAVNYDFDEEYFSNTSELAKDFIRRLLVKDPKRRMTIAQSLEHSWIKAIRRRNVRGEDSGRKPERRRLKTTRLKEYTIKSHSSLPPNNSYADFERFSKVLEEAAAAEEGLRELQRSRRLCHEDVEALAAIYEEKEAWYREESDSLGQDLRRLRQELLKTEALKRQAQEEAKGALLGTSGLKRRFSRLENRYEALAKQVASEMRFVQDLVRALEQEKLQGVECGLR
RAF proto-oncogene serine/threonine-protein kinase (Homo sapiens), sequence (P04049 whole entry): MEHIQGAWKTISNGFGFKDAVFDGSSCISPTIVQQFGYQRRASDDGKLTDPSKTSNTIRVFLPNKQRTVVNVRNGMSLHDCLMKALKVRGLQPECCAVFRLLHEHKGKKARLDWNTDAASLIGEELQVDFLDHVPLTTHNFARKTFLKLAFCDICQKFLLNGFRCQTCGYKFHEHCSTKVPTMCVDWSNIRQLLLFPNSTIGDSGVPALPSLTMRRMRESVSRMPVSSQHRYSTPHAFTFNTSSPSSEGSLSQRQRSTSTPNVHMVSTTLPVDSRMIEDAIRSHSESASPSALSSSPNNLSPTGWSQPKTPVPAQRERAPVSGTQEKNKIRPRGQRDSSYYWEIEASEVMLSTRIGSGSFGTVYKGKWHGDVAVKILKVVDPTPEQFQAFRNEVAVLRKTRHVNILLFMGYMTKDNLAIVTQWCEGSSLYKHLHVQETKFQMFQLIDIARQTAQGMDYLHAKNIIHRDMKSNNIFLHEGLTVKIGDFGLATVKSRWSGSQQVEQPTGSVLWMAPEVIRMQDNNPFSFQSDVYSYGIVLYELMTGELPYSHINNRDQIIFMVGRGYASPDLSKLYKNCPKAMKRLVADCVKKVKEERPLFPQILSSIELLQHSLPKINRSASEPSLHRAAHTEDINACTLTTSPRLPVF
With `c1ccc(-c2n[nH]cc2-c2ccnc3ccccc23)nc1`, the residual activity (in general, the signal under treatment as a percentage of the control signal) worked out at 96%.

Take `Cn1nc2c3c(cccc31)C(=O)c1ccccc1-2`: the residual activity was determined as 82%.

Take `COc1ccc(CNc2nc(N(CCO)CCO)nc3c2ncn3C(C)C)cc1`: the residual activity was found to be 92%.

On to `CO[C@@H]1[C@H](N(C)C(=O)c2ccccc2)C[C@H]2O[C@]1(C)n1c3ccccc3c3c4c(c5c6ccccc6n2c5c31)C(=O)NC4`, for which the residual activity came out at 59%.

Regarding `C[C@@H](N)[C@H]1CC[C@H](C(=O)Nc2ccncc2)CC1`, the residual activity is 99%.

Take `Cc1cc(Nc2nc(-c3ccccc3)nc3ccccc23)n[nH]1`: the residual activity turned out to be 13%.

Turning to `Cc1cc2ncc(-c3ccccc3)nc2cc1C`, the residual activity was found to be 100%.

For the compound `CCN(CC)C(=O)c1ccc(Nc2nc(OCC3CCCCC3)c3nc[nH]c3n2)cc1`, the residual activity amounted to 65%.

Take `O=C1c2ccccc2-[n+]2ccc3c([nH]c4ccccc43)c21`: the residual activity came to 78%.

Turning to `Cc1ccc(S(=O)(=O)/C=C/C#N)cc1`, the residual activity worked out at 93%.

On to `c1ccc2c(-c3ccncc3)c[nH]c2c1`, for which the residual activity was found to be 107%.

Take `c1ccc(-c2n[nH]c3c2oc2ccccc23)cc1`: the residual activity was 100%.

In the case of `CO[C@H]1C[C@@H]2CC[C@@H](C)[C@@](O)(O2)C(=O)C(=O)N2CCCC[C@H]2C(=O)O[C@H]([C@H](C)C[C@@H]2CC[C@@H](O)[C@H](OC)C2)CC(=O)[C@H](C)/C=C(\C)[C@@H](O)[C@@H](OC)C(=O)[C@H](C)C[C@H](C)/C=C/C=C/C=C/1C`, the residual activity turned out to be 141%.

For `COc1ccc(S(=O)(=O)N(CCO)c2ccccc2CN(C)C/C=C/c2ccc(Cl)cc2)cc1`, the residual activity came to 96%.

Turning to `O=C1Nc2ccccc2/C1=C1/Nc2ccccc2/C1=N\OCCC(O)CO` (configuration not stated), the residual activity came out at 54%.

Consider `COc1cc2ncnc(Nc3ccc(NC(=O)c4ccccc4)cc3)c2cc1OC`, for which the residual activity was found to be 84%.

On to `N#Cc1cnc2cnc(NCc3cccnc3)cc2c1Nc1ccc(F)c(Cl)c1`, for which the residual activity was 48%.

Take `Ic1cccc(CSc2nnc(-c3ccncc3)o2)c1`: the residual activity is 105%.

As for `O=C(Nc1cccc(Nc2cc(Nc3cccc(C(F)(F)F)c3)ncn2)c1)C1CC1`, the residual activity amounted to 112%.

Regarding `O=[N+]([O-])c1ccc(-c2nc(-c3ccc(F)cc3)c(-c3ccncc3)[nH]2)cc1`, the residual activity came out at 102%.

For `O=Nc1c(-c2c(O)[nH]c3ccccc23)[nH]c2ccccc12`, the residual activity was determined as 37%.

`CN(C)CCCn1cc(C2=C(c3c[nH]c4ccccc34)C(=O)NC2=O)c2ccccc21`: the residual activity was found to be 35%.

In the case of `O=C1Nc2cc(Br)ccc2/C1=C1/Nc2ccccc2/C1=N\O`, the residual activity was 18%.

For the compound `COc1cc2ncc(-c3ccccc3)nc2cc1OC`, the residual activity was found to be 100%.

Take `O=C1NC(=O)/C(=C/c2ccc3c(c2)OC(F)(F)O3)S1`: the residual activity worked out at 98%.

In the case of `CC(=O)c1ccc(N2CCOCC2)cc1O`, the residual activity was determined as 97%.

With `Nc1n[nH]c2nnc(-c3c(-c4ccccc4)nn4ccccc34)cc12`, the residual activity was found to be 88%.

Consider `Nc1nc(Nc2ccc(S(N)(=O)=O)cc2)nn1C(=S)Nc1c(F)cccc1F`, for which the residual activity amounted to 78%.

Take `Cn1cnc2cc3c(Nc4cccc(Br)c4)ncnc3cc21`: the residual activity is 101%.

The next test concerns the target RAF proto-oncogene serine/threonine-protein kinase (Homo sapiens) (UniProt P04049). Particulars: at 1 µM.
`c1ccc(-c2n[nH]cc2-c2ccnc3ccccc23)nc1`: the residual activity is 81%.

Consider `Cn1nc2c3c(cccc31)C(=O)c1ccccc1-2`, for which the residual activity was 80%.

For the compound `COc1ccc(CNc2nc(N(CCO)CCO)nc3c2ncn3C(C)C)cc1`, the residual activity turned out to be 85%.

On to `CO[C@@H]1[C@H](N(C)C(=O)c2ccccc2)C[C@H]2O[C@]1(C)n1c3ccccc3c3c4c(c5c6ccccc6n2c5c31)C(=O)NC4`, for which the residual activity worked out at 80%.

For `C[C@@H](N)[C@H]1CC[C@H](C(=O)Nc2ccncc2)CC1`, the residual activity came to 100%.

For the compound `Cc1cccc(-c2[nH]c(C(C)(C)C)nc2-c2ccc3c(c2)OCO3)n1`, the residual activity is 82%.

Take `O=C1Nc2ccc(Br)cc2/C1=C\c1cc2c([nH]1)CCCC2`: the residual activity was determined as 99%.

As for `Cc1cc2ncc(-c3ccccc3)nc2cc1C`, the residual activity was found to be 97%.

As to `CCN(CC)C(=O)c1ccc(Nc2nc(OCC3CCCCC3)c3nc[nH]c3n2)cc1`, the residual activity was determined as 62%.

As for `O=C1c2ccccc2-[n+]2ccc3c([nH]c4ccccc43)c21`, the residual activity was 71%.

Consider `Cc1ccc(S(=O)(=O)/C=C/C#N)cc1`, for which the residual activity was 91%.

Take `c1ccc2c(-c3ccncc3)c[nH]c2c1`: the residual activity was determined as 73%.

On to `Cc1cncc2cccc(S(=O)(=O)N3CCCN(C(=O)CN)C[C@H]3C)c12`, for which the residual activity was determined as 79%.

Regarding `c1ccc(-c2n[nH]c3c2oc2ccccc23)cc1`, the residual activity is 74%.

On to `CO[C@H]1C[C@@H]2CC[C@@H](C)[C@@](O)(O2)C(=O)C(=O)N2CCCC[C@H]2C(=O)O[C@H]([C@H](C)C[C@@H]2CC[C@@H](O)[C@H](OC)C2)CC(=O)[C@H](C)/C=C(\C)[C@@H](O)[C@@H](OC)C(=O)[C@H](C)C[C@H](C)/C=C/C=C/C=C/1C`, for which the residual activity worked out at 73%.

For the compound `Nc1cccc(-c2cc3c(Oc4cccc(O)c4)ncnc3[nH]2)c1`, the residual activity came to 36%.

On to `COc1ccc(S(=O)(=O)N(CCO)c2ccccc2CN(C)C/C=C/c2ccc(Cl)cc2)cc1`, for which the residual activity is 78%.

For the compound `O=C1Nc2ccccc2/C1=C1/Nc2ccccc2/C1=N\OCCC(O)CO` (configuration not stated), the residual activity was found to be 54%.

`COc1cc2ncnc(Nc3ccc(NC(=O)c4ccccc4)cc3)c2cc1OC`: the residual activity is 86%.

For the compound `N#Cc1cnc2cnc(NCc3cccnc3)cc2c1Nc1ccc(F)c(Cl)c1`, the residual activity is 77%.

Regarding `Ic1cccc(CSc2nnc(-c3ccncc3)o2)c1`, the residual activity was 77%.

For the compound `O=C(Nc1cccc(Nc2cc(Nc3cccc(C(F)(F)F)c3)ncn2)c1)C1CC1`, the residual activity is 91%.

Regarding `O=[N+]([O-])c1ccc(-c2nc(-c3ccc(F)cc3)c(-c3ccncc3)[nH]2)cc1`, the residual activity turned out to be 20%.

In the case of `N#CC(C#N)=C(N)/C(C#N)=C/c1ccc(O)cc1`, the residual activity stood at 92%.

Take `O=Nc1c(-c2c(O)[nH]c3ccccc23)[nH]c2ccccc12`: the residual activity came to 89%.

Take `CN(C)CCCn1cc(C2=C(c3c[nH]c4ccccc34)C(=O)NC2=O)c2ccccc21`: the residual activity stood at 113%.

For the compound `O=C1Nc2cc(Br)ccc2/C1=C1/Nc2ccccc2/C1=N\O`, the residual activity was determined as 77%.

Regarding `COc1cc2ncc(-c3ccccc3)nc2cc1OC`, the residual activity stood at 99%.

As to `O=C1NC(=O)/C(=C/c2ccc3c(c2)OC(F)(F)O3)S1`, the residual activity was found to be 92%.

For `CC(=O)c1ccc(N2CCOCC2)cc1O`, the residual activity came out at 83%.

Regarding `Nc1n[nH]c2nnc(-c3c(-c4ccccc4)nn4ccccc34)cc12`, the residual activity stood at 80%.

For `Nc1nc(Nc2ccc(S(N)(=O)=O)cc2)nn1C(=S)Nc1c(F)cccc1F`, the residual activity is 82%.

Take `Cn1cnc2cc3c(Nc4cccc(Br)c4)ncnc3cc21`: the residual activity came out at 85%.

Source of the values: ChEMBL document CHEMBL2218924, “A broad activity screen in support of a chemogenomic map for kinase signalling research and drug discovery” (Biochem J, 2013).
